# An excerpt weighted towards active compounds, which were near 2.4% of everything screened.
# Cruzain inh noDet: blocks cruzain activity in detergent-free assay. P25779. purified cruzain, Z-FR-AMC fluorescence, no detergent. Potency, µM, most hits filed as inhibitors. 2.3% of 200,000 active. AID 1476; further: nearly all actives have a fitted effect of over 40% in size
# Target sequence (P25779 123-467 limits assumed): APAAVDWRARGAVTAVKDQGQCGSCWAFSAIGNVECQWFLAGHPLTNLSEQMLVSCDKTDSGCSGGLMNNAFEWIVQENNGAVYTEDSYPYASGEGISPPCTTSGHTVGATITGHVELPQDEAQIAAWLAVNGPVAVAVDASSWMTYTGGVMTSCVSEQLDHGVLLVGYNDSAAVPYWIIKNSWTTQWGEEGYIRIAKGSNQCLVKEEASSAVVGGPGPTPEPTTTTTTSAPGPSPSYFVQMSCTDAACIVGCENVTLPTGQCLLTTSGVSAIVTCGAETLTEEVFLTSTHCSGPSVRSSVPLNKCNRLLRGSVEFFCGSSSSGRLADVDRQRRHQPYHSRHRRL
#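 Purified cruzain at 1.5 nM, pre-incubated 15 min with compound at room temperature in 100 mM sodium acetate pH 5.5, 5 mM DTT, 0.00005% Triton X-100. Reaction started with 2 uM Z-FR-AMC; AMC fluorescence increase over 60 s gives rate.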
# Cruzain Triton: cruzain (T. cruzi) inhibition with detergent. purified cruzain, Z-FR-AMC fluorescence, 0.01% Triton. Potency, µM, hits mostly inhibitors. 0.43% of 200,000 active. P25779; further: nearly all actives have a fitted effect of over 40% in size
#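 Enzyme 1.5 nM, Z-FR-AMC 2 uM, NaOAc 100 mM pH 5.5, DTT 5 mM, Triton X-100 0.01%; 15 min RT compound preincubation; kinetic ex360/em450, 60 s delta.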
# A number is an active result; . = inactive; ? = inconclusive; ! = not active in a repeat. The call rests on the fitted dose curve; in most records, active means well fitted curve in the direction sought with a large enough effect; inconclusive means small, poorly fitted or top-dose-only effect, or another doubt; inactive means no such curve, though single readings can be large; an effect the other way counts as inactive or inconclusive.
SMILES,Cruzain inh noDet,Cruzain Triton
O=C(/C=C/Nc1ccc([N+](=O)[O-])cc1)c1ccc(Br)cc1,20µM,.
Cc1ccc(C(=O)NCC(=O)OCC(=O)Nc2ncc(C(F)(F)F)cc2Cl)cc1,6.3µM,7.1µM
COC(=O)[C@H]1CC2(CC=C(C)C)C(=O)[C@@](CC=C(C)C)(C(=O)C(C(=O)c3ccccc3)=C2OC)C1(C)C (tested in a mixture with another compound),?,.
COc1ccc(CNC(=O)Cn2nnc(-c3ccc(NC(=O)C4CCCCC4)cc3)n2)cc1,10µM,.
CCS(=O)(=O)c1c(Nc2cc(C)ccc2C)sc(C(=O)c2ccccc2)c1N,.,.
C[C@H]1CCCC2(CC[N+](C)(CCC[N+](C)(C)C)CC2)C1 (stereo partly drawn),.,.
COc1ccc2[nH]cc(CCNc3nc(-c4cccnc4)nc4ccccc34)c2c1,.,.
CC1(C)O[C@H]2[C@@H](O1)[C@@H](C(=O)Nc1cc(F)ccc1F)O[C@@H]1OC(C)(C)O[C@@H]12,.,.
CC1CCN(S(=O)(=O)c2ccc3c(c2)N(CC(=O)NCCN(C)C)C(=O)CO3)CC1,.,.
Cc1ccc(C)c(-c2nc3ccc(N)cc3[nH]2)c1,?,.
c1ccc2c(c1)Cc1cc3cc4c(cc3nc1-2)OCO4,.,.
Clc1nc(Cl)nc(N(c2ccccc2)c2ccccc2)n1,.,.
CCOc1cc(/C=N\Nc2ccc([N+](=O)[O-])cc2)ccc1OCC(=O)Nc1ccc(C)c(C)c1,?,.
CC1CCCCN1S(=O)(=O)c1ccc2c(c1)oc(=O)n2CC(=O)Nc1ccc(Cl)cc1 (stereo not drawn),.,.
Cc1nnc(N2CCN(C(=O)NC(C)C)CC2)c2nn(-c3ccccc3)c(C)c12,.,.
COc1ccccc1OCCN1CSC(=S)N(C)C1,20µM,?
CCCCCSc1nnc2c(n1)[nH]c1c(C)cccc12,?,.
CCOc1ccc(C(=O)Nc2cccc(NC(=O)c3ccco3)c2)cc1Cl,.,.
CCCC(=O)Nc1nc(C)c(-c2csc(Nc3cc(OC)ccc3OC)n2)s1,.,.
O=[N+]([O-])c1ccc(Oc2ccc(-c3cnc4ccccc4n3)cc2[N+](=O)[O-])cc1,?,.
COc1ccccc1CN1C(=O)CN(C2CCCCCC2)C(=O)C1c1ccc(C)cc1 (stereo not drawn),.,.
Cc1ccc(Cl)cc1Nc1nc2ccccc2n2c(C)nnc12,.,.
CCC(Cc1ccccc1)NC(=O)CN1C(=O)COc2ccc(S(=O)(=O)N3CCCCCC3)cc21 (stereo not drawn),.,.
O=c1c2oc3ccccc3c2n(Cc2ccccc2F)c(=O)n1Cc1ccccc1,.,.
O=C(Cc1ccccc1)Nc1nnc(-c2cccc([N+](=O)[O-])c2)s1,16µM,.
SMILES,Cruzain inh noDet,Cruzain Triton
Cc1ccc2cccc(NC(=O)c3ccc(-c4ccc(Br)cc4)o3)c2n1,.,.
O=C(O)COc1ccccc1/C=C1\SC(=S)N(/N=C/c2ccccc2O)C1=O,?,28µM
O=C(NNC(=O)c1cc2cc3ccccc3nc2s1)c1ccc(F)cc1,10µM,?
Cc1ccc(NC(=O)Cn2nnc(C(=O)NCc3cccs3)c2N)cc1,?,.
Cc1ccc(-c2nnn(CC(=O)N(c3cccc(F)c3)C(C(=O)NC3CCCC3)c3ccco3)n2)o1 (stereo not drawn),6.3µM,.
COc1ccccc1NC(=O)c1ccc2nc(-c3ccccc3)c(-c3ccccc3)nc2c1,31.6µM,.
CCOC(=O)c1cc(-c2ccccc2)n(CCCC(=O)Nc2cccc(C)c2C)c1C,.,.
N#Cc1c(NC(=O)CCn2cnc3ccccc3c2=O)oc(-c2ccccc2)c1-c1ccccc1,32µM,.
COc1ccc(-n2c(=O)c3sc4ccccc4c3n(CC(=O)NCc3ccccc3)c2=O)cc1,.,.
Cc1cc(C)c(OCC(=O)N/N=C/c2ccc3c(c2)OCO3)c(C)c1,20µM,.
CCOc1cc(-c2nc(-c3ccc(Br)cc3)no2)cc(OCC)c1OCC,.,.
COc1ccc(NC(=O)c2ccco2)cc1NC(=O)COc1ccc(Cl)c(C)c1,?,.
CCCc1cnc2c(c1SCC(=O)Nc1ccccc1OCC)c(=O)n(C)c(=O)n2C,.,.
Cc1ccc(N2C(=O)CS(=O)(=O)C23C(=O)N(Cc2ccc(Cl)cc2)c2ccccc23)cc1C (stereo not drawn),13µM,.
CN(C)c1nc(-c2ccccc2C(F)(F)F)nc2ccccc12,.,.
COc1ccc(Cl)cc1Nc1nc(-c2sc(NC(=O)CC(C)C)nc2C)cs1,20µM,.
Cc1cccc(-n2c(C)cc(/C=C3\C(=N)N4N=C(CC(C)C)SC4=NC3=O)c2C)c1,?,.
O=C(COC(=O)CNC(=O)c1cccc([N+](=O)[O-])c1)Nc1ccccc1OC(F)F,20µM,15.8µM
COc1ccc(Cl)cc1Nc1nc(-c2sc(NC(=O)c3ccco3)nc2C)cs1,16µM,.
O=C(CCN1CCOCC1)Nc1ccc(F)cc1F,.,.
CCOc1ccc(-n2c(-c3ccc(Br)cc3)cc3c2CC(C)(C)CC3=O)cc1,.,.
COc1ccc(CNc2ncnc3c2c(-c2ccccc2)cn3-c2ccc(C)c(Cl)c2)cc1,.,.
Cc1cccc(C(=O)Nc2ccc(-c3nc4ccccc4s3)cc2Cl)c1,?,.
OCCN1CCN(C(=S)c2ccc(Cl)c(Cl)c2)CC1,25µM,.
CCc1cccc(NC(=O)c2ccc3c(c2)c(C)c(C)n3Cc2ccc(F)cc2)c1,16µM,.

# Assay outcomes from PubChem BioAssay.
